# Test results reported in PubChem BioAssay (Tox21).
# Results filed as inconclusive are left out. Active and inactive are the calls of the source. Calls follow the shape of the dose curve; as a rule, active = well fitted curve in the direction sought with a large enough effect in the repeat runs; inconclusive = weak or mixed curves; inactive = no such curve, though single readings can be large; an effect the other way counts as inactive or inconclusive.
# Experiment: Caspase-3/7 induction in HepG2 cells by small molecules, qHTS assay (AID 1346978); also: nearly all actives have a fitted effect of over 15% in size
# Conditions: HepG2 caspase-3/7 activation, Caspase-Glo luminescence, 17 h; series mostly up to 92.4 µM; caspase activation: at the top concentration
# In short: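 Wild-type HepG2 cells, 2,000/well, settled 5 hr at 37 C and 5% CO2, then compound-treated for 17 hr; caspase-3/7 activity read by luminescent Caspase-Glo 3/7 after 30 min at room temperature.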
# % is scaled to controls: 0 for no effect and ±100 for the full control effect; potency is read from the fitted curve at half-maximal effect.
SMILES,caspase activation,Potency
Cc1c(C)c2c(c(C)c1OC(=O)CCC(=O)OCCO)CC[C@@](C)(CCC[C@H](C)CCC[C@H](C)CCCC(C)C)O2,-4.2% [at 42.5 µM] (inactive),–
CN1CC(=O)N2[C@H](c3ccc4c(c3)OCO4)c3[nH]c4ccccc4c3C[C@@H]2C1=O,-1.02% [at 42.5 µM] (inactive),–
O=C=Nc1cccc(C(F)(F)F)c1,-1.15% (inactive),–
CC(CN(C)C)C(C)(O)Cc1ccc(Cl)cc1 (stereo not given),-0.563% [at 42.5 µM] (inactive),–
CCOC(=O)c1ccc(O)c(O)c1,-0.712% [at 42.5 µM] (inactive),–
OC1(c2ccccc2)CCNCC1,-1.33% [at 42.5 µM] (inactive),–
CC(C)C[C@H](NC(=O)[C@H](CCc1ccccc1)NC(=O)CN1CCOCC1)C(=O)N[C@@H](Cc1ccccc1)C(=O)N[C@@H](CC(C)C)C(=O)[C@@]1(C)CO1,–,0.266 µM (active)
CO/N=C(/C(=O)N[C@@H]1C(=O)N2C(C(=O)O)=C(COC(N)=O)CS[C@H]12)c1ccco1,-0.0965% (inactive),–
Oc1c(I)cc(I)c2cccnc12,0.766% [at 42.5 µM] (inactive),–
CC1(CN2CCC(n3c(=O)[nH]c4ccccc43)CC2)OCc2ccccc2-n2cccc21 (stereo not given),-1.65% [at 42.5 µM] (inactive),–
OC[C@H]1O[C@@H](n2cnc3c(=S)nc[nH]c32)[C@H](O)[C@@H]1O,-1.36% [at 42.5 µM] (inactive),–
O=C1NC(=O)c2cc([N+](=O)[O-])ccc21,0.158% (inactive),–
Cc1cc2c(OCC(CNC(C)(C)C)OC(=O)c3ccccc3)cccc2[nH]1 (stereo not given),-0.597% [at 42.5 µM] (inactive),–
CCOc1ccc(Cc2nccc3cc(OCC)c(OCC)cc23)cc1OCC,-4.77% [at 42.5 µM] (inactive),–
C[C@@]12CCC[C@H]1[C@@H]1CC[C@H]3C[C@@H](O)CC[C@]3(C)[C@H]1CC2,-0.0013% [at 42.5 µM] (inactive),–
Cc1[nH]cnc1CN1CCc2c(c3ccccc3n2C)C1=O,0.0596% [at 42.5 µM] (inactive),–

SMILES,caspase activation,Potency
O=C(O)c1cccc(-c2noc(-c3ccccc3F)n2)c1,-13.8% [at 42.5 µM] (inactive),–
C=C(C)[C@@H]1CCC2=CCC[C@@H](C)[C@]2(C)C1,1.5% (inactive),–
Cc1cccc(O)c1N,0.148% (inactive),–
Cc1ccccc1N=C(N)Nc1ccccc1C,-1.47% (inactive),–
O=[N+]([O-])c1cc(C2CCCCC2)c(O)c([N+](=O)[O-])c1,-0.961% (inactive),–
O[C@@H]1CO[C@H]2[C@@H]1OC[C@@H]2O,0.42% [at 42.5 µM] (inactive),–
CCC(=O)OC,-0.0707% (inactive),–
CC(C)(O)c1ccc(CNC(=O)c2cccnc2Oc2ccc3nonc3c2)cc1,-1.49% (inactive),–
NC1[C@H]2CN(c3nc4c(cc3F)c(=O)c(C(=O)O)cn4-c3ccc(F)cc3F)C[C@@H]12 (stereo not given in full),0.0363% [at 42.5 µM] (inactive),–
CC(=O)NC1(c2cccc(F)c2)CCN(CC[C@@]2(c3ccc(Cl)c(Cl)c3)CN(c3ccccc3)C(=O)CO2)CC1,–,48.7 µM (active)
O=C(CCc1ccc(O)cc1)c1c(O)cc(O)cc1O,-6.87% (inactive),–
C[C@@H](O)[C@H]1C(=O)N2C(C(=O)O)=C([C@H]3CCCO3)S[C@H]12,0.192% [at 42.5 µM] (inactive),–
O=c1cc(-c2ccccc2)oc2cc(O)cc(O)c12,-5.64% (inactive),–
C=CC(C)(CCC=C(C)C)OC(=O)CC(C)C (stereo not given),0.0079% (inactive),–
CC=C(Cl)Cl,-1.98% (inactive),–

# Experiment: Caspase-3/7 induction in CHO-K1 cells by small molecules, qHTS cell viability counter screen (AID 1346979); also: nearly all actives have a fitted effect of over 35% in size
# Conditions: CellTiter-Fluor fluorescence, 17 h; series mostly up to 92.4 µM; activity change, negative = cytotoxicity: at the top concentration
# In short: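 Following a 5hr settling period, CHO-K1 cells at 1,500 per well received DMSO-dissolved compounds. Cell viability was quantified 16hr later by CellTiter-Fluor fluorescence, measured after 1hr with reagent at 37C.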
SMILES,Potency,"activity change, negative = cytotoxicity"
COC(=O)c1nc(Cl)c(Cl)nc1N,8.41 µM (active),–
Cc1c(C)c2c(c(C)c1OC(=O)CCC(=O)OCCO)CC[C@@](C)(CCC[C@H](C)CCC[C@H](C)CCCC(C)C)O2,–,-3.15% [at 42.5 µM] (inactive)
CCOc1ccccc1O[C@H](c1ccccc1)[C@H]1CNCCO1,–,5.93% [at 42.5 µM] (inactive)
COc1cc(Nc2c(C#N)cnc3cc(OCCCN4CCN(C)CC4)c(OC)cc23)c(Cl)cc1Cl,29.8 µM (active),–
CC(CN(C)C)C(C)(O)Cc1ccc(Cl)cc1 (stereo not given),–,1.6% [at 42.5 µM] (inactive)
CCOC(=O)c1ccc(O)c(O)c1,–,-0.287% [at 42.5 µM] (inactive)
OC1(c2ccccc2)CCNCC1,–,0.266% [at 42.5 µM] (inactive)
CC(C)C[C@H](NC(=O)[C@H](CCc1ccccc1)NC(=O)CN1CCOCC1)C(=O)N[C@@H](Cc1ccccc1)C(=O)N[C@@H](CC(C)C)C(=O)[C@@]1(C)CO1,0.0944 µM (active),–
COC(=O)C1=C(C)NC(C)=C(C(=O)O[C@@H]2CCCN(Cc3ccccc3)C2)[C@@H]1c1cccc([N+](=O)[O-])c1,29.8 µM (active),–
CC1(CN2CCC(n3c(=O)[nH]c4ccccc43)CC2)OCc2ccccc2-n2cccc21 (stereo not given),29.8 µM (active),–
OC[C@H]1O[C@@H](n2cnc3c(=S)nc[nH]c32)[C@H](O)[C@@H]1O,–,-9.95% [at 42.5 µM] (inactive)
CCCCCCCCCI,–,1.56% (inactive)
O=C1NC(=O)c2cc([N+](=O)[O-])ccc21,–,10.6% (inactive)
Cc1cc2c(OCC(CNC(C)(C)C)OC(=O)c3ccccc3)cccc2[nH]1 (stereo not given),–,-1.35% [at 42.5 µM] (inactive)
Cc1[nH]cnc1CN1CCc2c(c3ccccc3n2C)C1=O,–,-6.48% [at 42.5 µM] (inactive)
O=c1c(O)c(-c2ccc(O)cc2)oc2cc(O)cc(O)c12,60.9 µM (active),–
O=C(O)c1cccc(-c2noc(-c3ccccc3F)n2)c1,–,-1.26% [at 42.5 µM] (inactive)
C=C(C)[C@@H]1CCC2=CCC[C@@H](C)[C@]2(C)C1,–,1.02% (inactive)
Cc1cccc(O)c1N,61.8 µM (active),–
O=[N+]([O-])c1cc(C2CCCCC2)c(O)c([N+](=O)[O-])c1,7.67 µM (active),–
O[C@@H]1CO[C@H]2[C@@H]1OC[C@@H]2O,–,6.76% [at 42.5 µM] (inactive)
CCC(=O)OC,–,9.2% (inactive)
NC1[C@H]2CN(c3nc4c(cc3F)c(=O)c(C(=O)O)cn4-c3ccc(F)cc3F)C[C@@H]12 (stereo not given in full),3.76 µM (active),–
CC1=C(CC=O)C(C)(C)CCC1,–,8.45% (inactive)
CC(=O)NC1(c2cccc(F)c2)CCN(CC[C@@]2(c3ccc(Cl)c(Cl)c3)CN(c3ccccc3)C(=O)CO2)CC1,34.5 µM (active),–
C[C@@H](O)[C@H]1C(=O)N2C(C(=O)O)=C([C@H]3CCCO3)S[C@H]12,–,10.6% [at 42.5 µM] (inactive)
O=c1cc(-c2ccccc2)oc2cc(O)cc(O)c12,61.1 µM (active),–
O=C(OC(=O)c1ccccc1)c1ccccc1,–,1.68% (inactive)
C=CC(C)(CCC=C(C)C)OC(=O)CC(C)C (stereo not given),–,0.503% (inactive)
